Source: ChEMBL document CHEMBL3433997, “St. Jude Leishmania screening dataset” (2016)

How the values were obtained:
Format in all cases: functional
[1] = molecular target: Solute carrier family 2, facilitated glucose transporter member 1 (Homo sapiens) (UniProt P11166); assay: ST_JUDE_LEISH: Cytotoxicity at 2uM final concentration against transgenic Leishmania Mexicana promastigotes LmGLUT1 that are glucose transport deficient and complemented with the human glucose transporter GLUT1. Activity is measured by DNA content using SYBR green in vitro
Solute carrier family 2, facilitated glucose transporter member 1 (Homo sapiens), sequence (P11166 whole entry): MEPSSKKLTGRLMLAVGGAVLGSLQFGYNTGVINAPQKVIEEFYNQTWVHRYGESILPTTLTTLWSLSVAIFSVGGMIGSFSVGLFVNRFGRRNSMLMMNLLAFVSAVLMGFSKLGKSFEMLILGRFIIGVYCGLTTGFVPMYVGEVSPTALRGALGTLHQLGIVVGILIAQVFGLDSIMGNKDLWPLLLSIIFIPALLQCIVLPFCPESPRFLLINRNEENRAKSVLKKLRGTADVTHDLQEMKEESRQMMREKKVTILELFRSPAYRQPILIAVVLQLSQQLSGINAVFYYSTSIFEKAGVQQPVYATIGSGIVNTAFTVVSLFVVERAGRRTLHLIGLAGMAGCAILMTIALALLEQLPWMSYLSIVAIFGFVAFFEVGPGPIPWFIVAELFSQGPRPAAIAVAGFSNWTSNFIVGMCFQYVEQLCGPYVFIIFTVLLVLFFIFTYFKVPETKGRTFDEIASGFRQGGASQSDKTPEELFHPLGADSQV

[2] = molecular target: Hexose transporter 1 (Plasmodium falciparum) (UniProt O97467); assay: ST_JUDE_LEISH: Cytotoxicity at 2uM final concentration against transgenic Leishmania Mexicana promastigotes LmPfHT that are glucose transport deficient and complemented with the Plasmodium falciparum hexose transporter. Activity is measured by DNA content using SYBR green in vitro
[3] = molecular target: Glucose transporter (Leishmania mexicana) (UniProt O61059); assay: ST_JUDE_LEISH: Cytotoxicity at 2uM final concentration against transgenic Leishmania Mexicana promastigotes LmGT2 that are glucose transport deficient and complemented with the L. Mexicana glucose transporter 2. Activity is measured by DNA content using SYBR green in vitro

Structure (SMILES)	inhibition [1] [%]	inhibition [2] [%]	inhibition [3] [%]
CCCCCC(C)C(C)c1cc(OC(N)=O)c2c(c1)OC(C)(C)C=C2c1ccncc1 (stereo unspecified)	-3.81	-1.09	-1.38
O=C1OC2(CCN(C(=O)c3ccc(-n4cnnn4)cc3)CC2)CN1Cc1ccc(Cl)c(Cl)c1	2.26	3.05	5.35
O=C(Nc1ccc([N+](=O)[O-])cc1Cl)c1cc(Br)cc(Cc2ccccc2)c1O	3.27	3.32	2.81
COc1cc(F)c2ncc(Cl)c(CCN3CCC(NCc4ccc5c(c4)NC(=O)CO5)CC3)c2c1	7.29	7.51	2.39
CCCc1ccc(S(=O)(=O)NC2CCN(c3ccnc(Nc4ccc(F)cc4)n3)C2)cc1 (stereo unspecified)	0.73	0.26	1.48
FC(F)(F)c1ccc2[nH]c(-c3ccc(-c4cccc(CN5CCN(c6ccncc6)CC5)c4)cc3)nc2c1	64.9	53.5	9.81
Cc1cc(N[C@@H](CC(C)C)C(=O)Nc2ccccc2)nc(NCCc2ccccc2)n1	3.68	2.93	0.92
Cc1nc(C)c(-c2ccc(-c3ccc(F)cc3)cc2)c(O)c1Cl	1.77	2.48	0.55
O=C(N[C@@H](Cc1ccccc1)[C@H](O)CNC1CCCc2ccccc21)c1cc(C2CCCC2)cc(N2CCCC2=O)c1 (stereo partly specified)	-0.02	0.77	-0.94
O=[N+]([O-])c1ccc(-c2nc3cc(C4=NC5CCCCC5N4)ccc3[nH]2)cc1 (stereo unspecified)	-0.03	-0.65	-4.46
COc1ccc(Oc2ccccc2CNCC2CCN(CC3CCCCC3)CC2)cc1	6.31	-1.98	2.13
CC(C)CCN1CCCN(Cc2cccc(NC(=O)c3ccc(Cl)c(Cl)c3)c2)CC1	-1.69	-1.38	-3.74
CCCCCN1CCC(NS(=O)(=O)c2cccc(C(=O)Nc3ccc(Cl)cc3)c2)CC1	-0.5	1.63	2.4
c1ccc(CN2CCC(NCc3ccc(-c4ccc(CNCc5cccnc5)cn4)cc3)CC2)cc1	3.27	2.84	3.77
CN1CCN(c2ccc(Nc3ccnc4ccc(-c5ccccc5)cc34)cc2)CC1	1.32	1.83	-1.67
O=S(=O)(c1c(Cl)cc(Cl)cc1Cl)N1CCCCC(c2ccc(C(F)(F)F)cc2)=N1	5.69	8.89	6.28
Cc1cc2c(NC(=O)NC3CCN(Cc4ccc(Cl)c(Cl)c4)CC3)cccc2cn1	0.94	-0.05	-3.37
O=C(/C=C/c1ccc(Cl)c(Cl)c1)NC1CCN(Cc2ccc(O)cc2)C1 (stereo unspecified)	1.46	-0.06	-0.76
CN1CCC(NCc2ccc(-c3ccc(Cl)cc3)cc2)CC1	5.65	8.78	4.44
C=CCc1cccc(CN2CCC(c3cc(O)nc(-c4ccccn4)n3)CC2)c1O	8.38	10.4	0.24
COc1ccc(CCn2c(C3CCCCC3)nc3oc4ccccc4c(=O)c3c2=O)cc1	3	5.28	-0.12
O=C(OCc1ccccc1)N1CCc2c([nH]c3ccccc23)C1CCC(F)(F)F (stereo unspecified)	3.72	2.6	0.12
CC1CN(Cc2ccc(-c3ccc(-c4nc5cc(F)ccc5[nH]4)s3)cc2)CC(C)O1 (stereo unspecified)	5.96	4.68	3.99
COc1cccc(-c2nn(C)c3sc(C(=O)NCCN4CCN(c5ccccc5F)CC4)cc23)c1	-0.88	2.01	0.29

Structure (SMILES)	inhibition [1] [%]	inhibition [2] [%]	inhibition [3] [%]
COc1ccccc1C1CCN(C2CCC(NC(=O)/C=C/c3cc(F)cc(F)c3)CC2)CC1 (stereo unspecified)	-1.84	-1.17	-2.6
CC(C)[C@H](NC(=O)c1ccc(O)c(-c2ccc(Cl)c(Cl)c2)c1)C(=O)NCCN1CCCCC1	-0.08	1.9	-1.44
CCc1nc2ccc(C(=O)OC)nc2n1Cc1ccc2oc(-c3ccccc3N)c(Br)c2c1	2.91	2.33	1.6
O=C(Nc1ccc2oc(-c3ccc(Cl)cc3Cl)nc2c1)c1ccc([N+](=O)[O-])o1	88.9	54.3	11
CCC[C@@H]([C@@H](CC1CCCCC1)C(=O)N[C@H](C(=O)Nc1nccs1)C(C)(C)SCCNC(=O)OCc1ccccn1)N(O)C=O	-3.15	-0.71	8.17
CCN(c1ccccc1)S(=O)(=O)c1ccc(OC)c(NC(=O)c2cccc(C(F)(F)F)c2)c1	10.4	7.45	7.82
COc1ccc2nc(-c3ccccc3)cc(NCCN(C)C)c2c1	8.41	9.21	4.86
CC(=O)c1sc2ccccc2c1O	-1.09	-1	1.24
CCCC(C)NC(=O)C(N)Cc1cccc(I)c1 (stereo unspecified)	1.78	-1	1.85
COc1cc(Cc2cnc(N)nc2N)ccc1OCc1csc(-c2ccc(Cl)cc2)n1	10	11.7	9.8
COC(=O)c1cccc(C#CCCOCCCCCCNC[C@H](O)c2cc(Cl)c(N)c(Cl)c2)c1	2.64	0.28	1.01
COc1ccc2ncc(OC)c(CCN3CC[C@@H](NCc4ccc5c(n4)NC(=O)CS5)[C@H](O)C3)c2n1	1.21	1.17	-0.86
N#Cc1cccc(COC(=O)C2=C(COc3ccccc3Cl)NC(=O)NC2c2c[nH]c3cnccc23)c1 (stereo unspecified)	9.04	6.63	6.83
CC(C)NCc1ccc(-c2ccc(-c3nc4cc(F)ccc4[nH]3)cc2)cc1	7.9	8.81	6.75
CC(C)n1cc2c(ccc3nc(N)nc(N)c32)n1	7.23	17.1	5.96
CCN(CC)CCCC(C)N/C(=N\c1ccccc1Br)Nc1ccc(C#N)cc1O (stereo unspecified)	1.03	0.06	-1.67
O=S(=O)(c1c(Cl)cccc1Cl)N1CCCCC(c2ccc(C(F)(F)F)cc2)=N1	2.16	4.23	4.51
Cc1ccc(-n2ncc(C(=O)Nc3cc(Cl)cc(Cl)c3)c2C2CCNCC2)cc1C	3.26	1.43	-0.12
Cc1cc(Nc2ccc(OCc3ccccc3Cl)cc2)c2cc(Cl)ccc2n1	19.8	16.4	7.55
O=C(Nc1ccc(C(=O)Oc2cccc3ccccc23)cc1)N[C@@H](Cc1ccc(O)cc1)C(=O)NC1CCN(Cc2ccc(O)cc2)C1 (stereo partly specified)	20.6	17.7	17.4
Cc1nn(CCOC(=O)NC(NCC2COc3ccccc3O2)C(Cl)(Cl)Cl)cc1[N+](=O)[O-] (stereo unspecified)	0.33	-0.07	-1.73
Cc1[nH]c(C)c(-c2ccc(OCc3cc(F)cc(F)c3)nc2)c(=O)c1Cl	5.4	4.58	2.08
COc1cc(Nc2nccc(N3CCC(NC(=O)Nc4cccc(C(C)=O)c4)C3)n2)cc(OC)c1OC (stereo unspecified)	2.52	2.96	3.92
CCN(CCCN1CCCCC1)c1cc(C)nc(Nc2ccc(C)cc2C(F)(F)F)n1	-1.87	0.39	-1.54

Structure (SMILES)	inhibition [1] [%]	inhibition [2] [%]	inhibition [3] [%]
Cc1cccc2nc(-c3cccc(-c4cccc(NC(=O)Cc5c[nH]cn5)c4)c3)[nH]c12	1.54	2.27	2.94
Clc1ccc2c(NN=Cc3cccnc3)ccnc2c1	6.14	0.59	5.48
O=C(NCCN1CCCC1)c1cc(-c2ccc(Cl)c(O)c2)c(-c2ccncc2)o1	2.96	4.79	0.49
CCOc1cc(C)ccc1N(C1CCN(CCCCNC(=O)c2ccc(-c3ccc(C(F)(F)F)cc3)cc2)CC1)S(=O)(=O)c1ccccc1	0.32	1.25	-0.57
CCC(C)NS(=O)(=O)c1ccc2nc(Nc3ccc(C)c(Cl)c3)n(C3CCCCC3)c2c1 (stereo unspecified)	5.56	5.72	4.46
CC(=O)Nc1cccc(C(=O)Nc2ccc(-c3cccc(-c4nc5cc(C(F)(F)F)ccc5[nH]4)c3)cc2)c1	2.13	0.32	-0.69
NS(=O)(=O)c1cccc(N/C=C2\C(=O)Nc3ccc(S(=O)(=O)Cc4c(Cl)cccc4Cl)cc32)c1	4.04	0.57	3.06
CO/C(=C\C=C\c1cc2cc(Cl)c(Cl)cc2[nH]1)C(=O)NC1CC(C)N(C)C(C)C1 (stereo unspecified)	-2.9	-0.97	-1.43
COc1cc(Cc2cnc(N)nc2N)ccc1OCc1ccc(F)c(F)c1	3.03	5.38	4.59
CC(C)(C)OC(=O)N1CCN(c2ccccc2NC(=O)c2cccc(C(F)(F)F)c2Oc2ccc(F)cc2)CC1	-1.41	0.7	0.52
Cc1nc(SCC(=O)N2CCCC2=O)c2c(C)c(C)sc2n1	8.94	8.95	6.78
Fc1ccc2[nH]c(-c3ccc(-c4ccc(CNCCc5ccncc5)cc4)cc3)nc2c1	4.9	2.46	2.26
CC(O)c1cccc(-c2ccc(Nc3ccnc4cc(-c5nccs5)ccc34)cc2)c1 (stereo unspecified)	4.55	4.09	4.15
Cc1cc(Nc2ccc3ccccc3c2)n2ncnc2n1	-0.63	-3.58	-1.18
CC1(C)N=C(N)N=C(N)N1c1ccc(Cl)cc1	5.04	4.91	4.69
CCCCCCN1CCCN(Cc2ccc(C(=O)Nc3ccc(CCC)cc3)cc2)CC1	9.31	7.71	7.37
CCCS(=O)(=O)c1nc(S(=O)(=O)c2ccc(Cl)cc2)c(N2CCCCC2)s1	0.14	0.19	-1.01
OC(CNCc1ccccc1OCc1ccccc1)c1cccc(Cl)c1 (stereo unspecified)	5.6	4.24	5.2
Cc1cc2nc(-c3ccc(/C=C/C(=O)NCc4ccc(Cl)c(Cl)c4)cc3)[nH]c2cc1C	8.62	8.06	4.96
Cc1cc(C)nc(-n2[nH]c(C)c(Cc3ccc(C(C)(C)C)cc3)c2=O)n1	4.87	5.45	2.9
CN(C)CCCOc1ccc(CCCCc2ccc(Cl)cc2C(=O)c2ccccc2)cc1	13.3	10.2	7.71
CC(=O)Nc1ncc(C(=O)Nc2cccc(-c3ccc(-c4nc5cc(F)ccc5[nH]4)cc3)c2)s1	4.02	1.84	2.62
CC(=O)N1N=C(c2cccs2)Sc2c1nc(-c1ccc(Cl)cc1)n2C(C)=O	11.9	12.2	11.9
Cc1ccc(-n2nc(-c3ccccc3)c3cc(C(=O)NCCN)sc32)cc1	-2.29	-1.78	-6.61
